{"source": "the supplement of paper PMC12669032", "data": [{"test_system": "Clostridium difficile", "test": "growth AUC relative to DMSO control (median of replicates) (fraction); higher = more growth (less inhibition), active = hit call of the paper", "conditions": "20 µM; 24 h;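 active = AUC reduced over 20% with Padj below 0.05 in at least 2 of 3 replicates; inactive = otherwise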", "procedure,_shortened": "(§1)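 Area under the growth curve was normalised to the plate median of solvent-only wells, or to row and column medians on the industrial chemical plate. Growth curves came from anaerobic gut bacterial monocultures in mGAM at 37 °C, seeded at OD600 0.05 with 20 µM compound (1% DMSO), and read at OD600 hourly for 24 h with the minimum OD set to 0. The value is the median of three biological replicates grown on separate days.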", "values": [{"smiles": "BrCCBr", "growth AUC": "0.997 (inactive)"}, {"smiles": "O=C(O)c1ccc(Cl)nc1", "growth AUC": "1.03 (inactive)"}, {"smiles": "N#CCNC(=O)c1cnccc1C(F)(F)F", "growth AUC": "0.99 (inactive)"}, {"smiles": "O=C1c2ccccc2C(=O)N1SC(Cl)(Cl)Cl", "growth AUC": "1.01 (inactive)"}, {"smiles": "CCC(CC)Nc1c([N+](=O)[O-])cc(C)c(C)c1[N+](=O)[O-]", "growth AUC": "0.962 (inactive)"}, {"smiles": "COc1ccc(/C(=C/C(=O)N2CCOCC2)c2ccc(Cl)cc2)cc1OC", "growth AUC": "0.932 (inactive)"}, {"smiles": "CON(C)C(=O)Nc1ccc(Br)c(Cl)c1", "growth AUC": "0.996 (inactive)"}, {"smiles": "COP(=S)(NC(C)C)Oc1ccc(C)cc1[N+](=O)[O-]", "note": "(stereo not drawn)", "growth AUC": "1.08 (inactive)"}, {"smiles": "CCCCc1c(C)nc(N(C)C)[nH]c1=O", "growth AUC": "0.997 (inactive)"}, {"smiles": "CCCSP(=S)(OCC)Oc1ccc(Cl)cc1Cl", "note": "(stereo not drawn)", "growth AUC": "1.05 (inactive)"}, {"smiles": "O=S1(=O)OCC2C(CO1)C1(Cl)C(Cl)=C(Cl)C2(Cl)C1(Cl)Cl", "note": "(stereo not drawn)", "growth AUC": "1 (inactive)"}, {"smiles": "Oc1ccc(-c2ccccc2)cc1", "growth AUC": "1.03 (inactive)"}, {"smiles": "CC(C)(C)c1ccc(CSc2cnn(C(C)(C)C)c(=O)c2Cl)cc1", "growth AUC": "0.963 (inactive)"}, {"smiles": "CCOc1ccc(C(C)(C)COCc2cccc(Oc3ccccc3)c2)cc1", "growth AUC": "1.04 (inactive)"}, {"smiles": "CNC(=O)Oc1cccc2c1OC(C)(C)C2=O", "growth AUC": "1.01 (inactive)"}, {"smiles": "CCOC(=O)N(C)C(=O)CSP(=S)(OCC)OCC", "growth AUC": "1.01 (inactive)"}, {"smiles": "Nc1c(Cl)cc([N+](=O)[O-])cc1Cl", "growth AUC": "1 (inactive)"}, {"smiles": "O=C1C(Cl)=C(Cl)C(=O)C(Cl)=C1Cl", "growth AUC": "1.03 (inactive)"}, {"smiles": "COc1cc(OC)nc(NC(=O)[N-]S(=O)(=O)c2ncccc2OCC(F)(F)F)n1.[Na+]", "growth AUC": "1 (inactive)"}, {"smiles": "Cc1cc(Cl)ccc1N=CN(C)C.Cl", "growth AUC": "1.04 (inactive)"}, {"smiles": "CCOCn1c(-c2ccc(Cl)cc2)c(C#N)c(Br)c1C(F)(F)F", "growth AUC": "0.816 (inactive)"}, {"smiles": "CCOP(=S)(OCC)Oc1cnc2ccccc2n1", "growth AUC": "0.988 (inactive)"}, {"smiles": "C#CCC1=C(C)C(OC(=O)C2C(C=C(C)C)C2(C)C)CC1=O", "note": "(stereo not drawn)", "growth AUC": "0.969 (inactive)"}, {"smiles": "CCOP(=S)(OCC)SCCS(=O)CC", "note": "(stereo not drawn)", "growth AUC": "0.967 (inactive)"}, {"smiles": "CO/N=C(/C(=O)OC)c1ccccc1CO/N=C(\\C)c1cccc(C(F)(F)F)c1", "growth AUC": "1.09 (inactive)"}, {"smiles": "CCSC(=O)N1CCCCCC1", "growth AUC": "0.992 (inactive)"}, {"smiles": "COC(C)(C)CCCC(C)C/C=C/C(C)=C/C(=O)OC(C)C", "note": "(stereo not drawn)", "growth AUC": "1.02 (inactive)"}, {"smiles": "Clc1c(Cl)c(Cl)c(Cl)c(Cl)c1Cl", "growth AUC": "1 (inactive)"}, {"smiles": "C[C@@H]1C[C@@H]([C@H](O)CC2CC(=O)NC(=O)C2)C(=O)[C@@H](C)C1", "growth AUC": "1.05 (inactive)"}, {"smiles": "CCS(=O)(=O)Cc1ccccc1OC(=O)NC", "growth AUC": "0.977 (inactive)"}, {"smiles": "CC1CNC(=S)N1", "note": "(stereo not drawn)", "growth AUC": "1.06 (inactive)"}, {"smiles": "CCNc1nc(Cl)nc(NC(C)(C)C)n1", "growth AUC": "0.977 (inactive)"}, {"smiles": "COP(=O)(OC)OC(Br)C(Cl)(Cl)Br", "note": "(stereo not drawn)", "growth AUC": "0.987 (inactive)"}, {"smiles": "O=C(NC(=O)c1ccccc1Cl)Nc1ccc(OC(F)(F)F)cc1", "growth AUC": "0.946 (inactive)"}, {"smiles": "O=C(O)C(Cl)Cl", "growth AUC": "1 (inactive)"}, {"smiles": "CCCOc1nn(C(=O)[N-]S(=O)(=O)c2ccccc2C(=O)OC)c(=O)n1C.[Na+]", "growth AUC": "0.994 (inactive)"}, {"smiles": "Oc1ccc(Cl)cc1", "growth AUC": "0.981 (inactive)"}, {"smiles": "C/C(=N\\NC(=O)Nc1cc(F)cc(F)c1)c1ncccc1C(=O)[O-].[Na+]", "growth AUC": "1 (inactive)"}, {"smiles": "CCCN(CCOc1c(Cl)cc(Cl)cc1Cl)C(=O)n1ccnc1", "growth AUC": "0.982 (inactive)"}]}, {"test_system": "Collinsella aerofaciens", "test": "growth AUC relative to DMSO control (median of replicates) (fraction); higher = more growth (less inhibition), active = hit call of the paper", "conditions": "20 µM; 24 h", "procedure,_shortened": "as §1", "values": [{"smiles": "BrCCBr", "growth AUC": "0.995 (inactive)"}, {"smiles": "O=C(O)c1ccc(Cl)nc1", "growth AUC": "0.999 (inactive)"}, {"smiles": "N#CCNC(=O)c1cnccc1C(F)(F)F", "growth AUC": "1.01 (inactive)"}, {"smiles": "O=C1c2ccccc2C(=O)N1SC(Cl)(Cl)Cl", "growth AUC": "0.983 (inactive)"}, {"smiles": "CCC(CC)Nc1c([N+](=O)[O-])cc(C)c(C)c1[N+](=O)[O-]", "growth AUC": "0.909 (inactive)"}, {"smiles": "COc1ccc(/C(=C/C(=O)N2CCOCC2)c2ccc(Cl)cc2)cc1OC", "growth AUC": "0.93 (inactive)"}, {"smiles": "CON(C)C(=O)Nc1ccc(Br)c(Cl)c1", "growth AUC": "1 (inactive)"}, {"smiles": "COP(=S)(NC(C)C)Oc1ccc(C)cc1[N+](=O)[O-]", "note": "(stereo not drawn)", "growth AUC": "1.05 (inactive)"}, {"smiles": "CCCCc1c(C)nc(N(C)C)[nH]c1=O", "growth AUC": "1.05 (inactive)"}, {"smiles": "CCCSP(=S)(OCC)Oc1ccc(Cl)cc1Cl", "note": "(stereo not drawn)", "growth AUC": "0.965 (inactive)"}, {"smiles": "O=S1(=O)OCC2C(CO1)C1(Cl)C(Cl)=C(Cl)C2(Cl)C1(Cl)Cl", "note": "(stereo not drawn)", "growth AUC": "0.993 (inactive)"}, {"smiles": "Oc1ccc(-c2ccccc2)cc1", "growth AUC": "1 (inactive)"}, {"smiles": "CC(C)(C)c1ccc(CSc2cnn(C(C)(C)C)c(=O)c2Cl)cc1", "growth AUC": "0.999 (inactive)"}, {"smiles": "CCOc1ccc(C(C)(C)COCc2cccc(Oc3ccccc3)c2)cc1", "growth AUC": "0.967 (inactive)"}, {"smiles": "CNC(=O)Oc1cccc2c1OC(C)(C)C2=O", "growth AUC": "1.01 (inactive)"}, {"smiles": "CCOC(=O)N(C)C(=O)CSP(=S)(OCC)OCC", "growth AUC": "0.997 (inactive)"}, {"smiles": "Nc1c(Cl)cc([N+](=O)[O-])cc1Cl", "growth AUC": "0.897 (inactive)"}, {"smiles": "O=C1C(Cl)=C(Cl)C(=O)C(Cl)=C1Cl", "growth AUC": "0.992 (inactive)"}, {"smiles": "COc1cc(OC)nc(NC(=O)[N-]S(=O)(=O)c2ncccc2OCC(F)(F)F)n1.[Na+]", "growth AUC": "1 (inactive)"}, {"smiles": "Cc1cc(Cl)ccc1N=CN(C)C.Cl", "growth AUC": "0.978 (inactive)"}, {"smiles": "CCOCn1c(-c2ccc(Cl)cc2)c(C#N)c(Br)c1C(F)(F)F", "growth AUC": "0.926 (inactive)"}, {"smiles": "CCOP(=S)(OCC)Oc1cnc2ccccc2n1", "growth AUC": "0.992 (inactive)"}, {"smiles": "C#CCC1=C(C)C(OC(=O)C2C(C=C(C)C)C2(C)C)CC1=O", "note": "(stereo not drawn)", "growth AUC": "0.985 (inactive)"}, {"smiles": "CCOP(=S)(OCC)SCCS(=O)CC", "note": "(stereo not drawn)", "growth AUC": "1 (inactive)"}, {"smiles": "CO/N=C(/C(=O)OC)c1ccccc1CO/N=C(\\C)c1cccc(C(F)(F)F)c1", "growth AUC": "0.993 (inactive)"}, {"smiles": "CCSC(=O)N1CCCCCC1", "growth AUC": "0.981 (inactive)"}, {"smiles": "COC(C)(C)CCCC(C)C/C=C/C(C)=C/C(=O)OC(C)C", "note": "(stereo not drawn)", "growth AUC": "1.04 (inactive)"}, {"smiles": "Clc1c(Cl)c(Cl)c(Cl)c(Cl)c1Cl", "growth AUC": "1.06 (inactive)"}, {"smiles": "C[C@@H]1C[C@@H]([C@H](O)CC2CC(=O)NC(=O)C2)C(=O)[C@@H](C)C1", "growth AUC": "0.989 (inactive)"}, {"smiles": "CCS(=O)(=O)Cc1ccccc1OC(=O)NC", "growth AUC": "1.05 (inactive)"}, {"smiles": "CC1CNC(=S)N1", "note": "(stereo not drawn)", "growth AUC": "1.04 (inactive)"}, {"smiles": "CCNc1nc(Cl)nc(NC(C)(C)C)n1", "growth AUC": "0.971 (inactive)"}, {"smiles": "COP(=O)(OC)OC(Br)C(Cl)(Cl)Br", "note": "(stereo not drawn)", "growth AUC": "1.03 (inactive)"}, {"smiles": "O=C(NC(=O)c1ccccc1Cl)Nc1ccc(OC(F)(F)F)cc1", "growth AUC": "0.937 (inactive)"}, {"smiles": "O=C(O)C(Cl)Cl", "growth AUC": "0.981 (inactive)"}, {"smiles": "CCCOc1nn(C(=O)[N-]S(=O)(=O)c2ccccc2C(=O)OC)c(=O)n1C.[Na+]", "growth AUC": "1.02 (inactive)"}, {"smiles": "Oc1ccc(Cl)cc1", "growth AUC": "0.988 (inactive)"}, {"smiles": "C/C(=N\\NC(=O)Nc1cc(F)cc(F)c1)c1ncccc1C(=O)[O-].[Na+]", "growth AUC": "0.965 (inactive)"}, {"smiles": "CCCN(CCOc1c(Cl)cc(Cl)cc1Cl)C(=O)n1ccnc1", "growth AUC": "1.02 (inactive)"}]}]}
